In the library only some 1.4% were active in any assay of this set; here they are far more common.
PrP 5UTR inh – inhibition of PrP 5' UTR reporter expression; cell-based PrP 5' UTR mRNA reporter, plate reader; inhibition, % (no concentration beside the values); hit rate 0.35% among 340,000; AID 488862; in the data active = inhibition above about 52%; note: 0 = median of the neutral control wells
PfHsp40 yeast – compounds rescuing yeast from Plasmodium falciparum HSP40 toxicity. S. cerevisiae expressing PfHsp40, growth rescue, ATP luminescence. growth rescue, % at 12.5 µM. hit rate 0.68% among 340,000. AID 504582; in the data active = growth rescue above about 28%, passing the limit was not always enough; inconclusive = no clear call, values can overlap the other calls;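 note: yeast W303a lacking pdr1 and pdr3 grown in galactose medium; growth measured after three days at 30 °C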
Sa ugtP lethal – kills S. aureus RN4220 lacking UgtP; hit rate 0.54% among 330,000; growth inhibition, % (test concentration not listed); S. aureus RN4220 ugtP deletion, OD600 growth, 16 h; in the data active = growth inhibition above about 68%;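 note: plate controls were untreated wells for no effect and antibiotic for full effect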
BJeLR viability – BJeLR cell viability loss; BJeLR (HRASV12) viability, CellTiter-Glo ATP luminescence, 48 h; inhibition, % (test concentration not listed); hit rate 0.17% among 300,000; AID 1554; in the data active = inhibition above about 50%; inconclusive = no clear call, values can overlap the other calls
Y pestis TopoI – blocks Yersinia pestis topoisomerase I activity. Y. pestis Topo-I cleavage product accumulation, plate reader. activity, % at 10 µM. hit rate 0.064% among 360,000; in the data active = activity above about 50%, passing the limit was not always enough; inconclusive = no clear call, values can overlap the other calls
RN4220 kill – S. aureus RN4220 growth inhibition. OD600, 16 h. inhibition, % (concentration not given with the values). hit rate 0.33% among 330,000. AID 1259311; in the data active = inhibition above about 85%;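 note: plate controls were untreated cells for no effect and reference antibiotic for full effect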
PrP 5UTR single – prion 5' UTR mRNA inhibition, cherry-pick retest | shares compounds with PrP 5UTR inh | cell-based prion protein 5' UTR reporter, plate reader | inhibition, % at 2.5 µM | hit rate 48% among 1,100; in the data active = inhibition above about 54%; inconclusive = no clear call, values can overlap the other calls
Active calls of the source: *.

Screening COCCn1c(C)cc(C(=O)CSc2nnnn2C2CCCC2)c1C returned PrP 5UTR inh 64*, PfHsp40 yeast -1, Sa ugtP lethal -9, Y pestis TopoI -6, RN4220 kill -6 and PrP 5UTR single 57*.
`CC(C)(C)c1cc(C(=O)NN=Cc2ccc(O)cc2)n(-c2ccccc2)n1` gave Sa ugtP lethal 10 and RN4220 kill 6.
CC(=O)/C(C#N)=C1\NC(=O)C(Cc2cc(Cl)ccc2Cl)S1 (stereo not drawn) was read as PrP 5UTR inh -17, PfHsp40 yeast 0, Sa ugtP lethal 14, BJeLR viability 28, Y pestis TopoI 1 and RN4220 kill 39.
`CC(=O)OC1C(O)C(C)OC(OC2C(OC(=O)C3CCC4C(C3)OC3(CC(OC(=O)/C=C/c5ccccc5)C(C)CO3)C43CO3)OC(C)C(O)C2OC(C)=O)C1O` (stereo not drawn) gave PrP 5UTR inh 84*, PfHsp40 yeast 3, Y pestis TopoI 27 and PrP 5UTR single 83*.
For COc1cc([N+](=O)[O-])cc(/C=N/NC(=O)c2cc(-c3ccccc3)nc3ccccc23)c1O the results were PrP 5UTR inh 4, PfHsp40 yeast inconclusive, BJeLR viability 8 and Y pestis TopoI 1.
c1ccc2nc3c(ccc4ccccc43)cc2c1 was read as PrP 5UTR inh -89, PfHsp40 yeast 2, Sa ugtP lethal 38, Y pestis TopoI 2 and RN4220 kill -4.
CN1CCN(c2ccc(NC(=O)N3CCc4ccccc43)cc2)CC1 was read as PrP 5UTR inh 64*, PfHsp40 yeast -2, Sa ugtP lethal 3, BJeLR viability -6, Y pestis TopoI 0, RN4220 kill -3 and PrP 5UTR single inconclusive.
Screening CCCCOc1ccc(Br)cc1C(C)=NNC1=NCCN1 returned Sa ugtP lethal -24 and RN4220 kill 11.
Screening O=C(c1ccc(Br)cc1)c1cc([N+](=O)[O-])ccc1N1CCCCC1 returned PrP 5UTR inh 58*, PfHsp40 yeast 0, Sa ugtP lethal 6, BJeLR viability 36, Y pestis TopoI -3, RN4220 kill 0 and PrP 5UTR single 94*.
For CCCCOCCCNC(=O)NC(C(=O)OC)C(C)C (stereo not drawn) the results were Sa ugtP lethal -7 and RN4220 kill -3.
Screening CC(C)CC1NC(=O)C(CO)NC(=O)c2cc([N+](=O)[O-])cc(I)c2OCCC(C(N)=O)NC1=O (stereo not drawn) returned Sa ugtP lethal -5 and RN4220 kill 19.
For S=c1nc[nH]c2nc[nH]c12 the results were PrP 5UTR inh 10, PfHsp40 yeast 1, Sa ugtP lethal -3, BJeLR viability 76*, Y pestis TopoI -1 and RN4220 kill 5.
O=C1NC(=O)C(=Cc2ccccc2Oc2ccc(Cl)cc2)S1 was read as Sa ugtP lethal 3 and RN4220 kill 3.
Screening CC(C)(C)c1ccc(-c2noc(CCC(=O)Nc3cccnc3)n2)cc1 returned PrP 5UTR inh 65*, PfHsp40 yeast 0, BJeLR viability 4, Y pestis TopoI -5 and PrP 5UTR single 34.
Screening COc1ccc(CNC(=O)CN2C(=O)CC(c3ccccc3)=Nc3ccccc32)cc1 returned PrP 5UTR inh -66, PfHsp40 yeast 0, Sa ugtP lethal 5, BJeLR viability 4, Y pestis TopoI 2 and RN4220 kill 0.
Screening CCOC(=O)C1C2COc3cc(OC)ccc3C2N2C(=O)CN(CCc3c[nH]c4ccccc34)C(=O)[C@@]12C (stereo partly drawn) returned Sa ugtP lethal 4 and RN4220 kill 9.
For O=C1NC(Cc2ccccc2)C(=O)N1Cc1cc([N+](=O)[O-])cc2c1OCOC2 (stereo not drawn) the results were PrP 5UTR inh 71*, PfHsp40 yeast 2, Sa ugtP lethal 2, BJeLR viability 0, Y pestis TopoI -2, RN4220 kill 3 and PrP 5UTR single -10.
CCCNS(=O)(=O)c1cccc(C(=O)OCc2cc(=O)oc3cc(OC)ccc23)c1 was read as PrP 5UTR inh 57*, PfHsp40 yeast 0, Sa ugtP lethal -8, BJeLR viability 20, Y pestis TopoI 20, RN4220 kill 9 and PrP 5UTR single 69*.
For COc1ccc(C2CC(=O)C=C(c3cccc(Cl)c3O)C2)cc1OC (stereo not drawn) the results were Sa ugtP lethal -13 and RN4220 kill 5.
`COC(=O)c1cccc(NC(=O)/C=C/c2ccc3c(c2)OCO3)c1` gave PrP 5UTR inh 65*, PfHsp40 yeast 17, Sa ugtP lethal 4, BJeLR viability -2, Y pestis TopoI 2, RN4220 kill 4 and PrP 5UTR single 25.
Screening Cc1c(C(=O)OCc2ccccc2)[nH]c2c1C(=O)CC(c1ccco1)C2 (stereo not drawn) returned PrP 5UTR inh 62*, PfHsp40 yeast 1, Sa ugtP lethal 9, BJeLR viability 25, Y pestis TopoI 12, RN4220 kill 3 and PrP 5UTR single 87*.
For COCCn1c(C)cc(C(=O)COC(=O)c2cc3c(s2)CCC3)c1C the results were PrP 5UTR inh -41, PfHsp40 yeast -1, Sa ugtP lethal 0, BJeLR viability -5, Y pestis TopoI 0 and RN4220 kill 1.
`CCN(C[C@H]1N[C@@](Cc2ccccc2)(C(=O)OC)[C@H]2C(=O)N(C)C(=O)[C@@H]12)S(=O)(=O)c1ccc(C(C)(C)C)cc1` gave PrP 5UTR inh 60*, PfHsp40 yeast 2, Sa ugtP lethal -2, Y pestis TopoI 18, RN4220 kill 3 and PrP 5UTR single -6.
Screening COC(=O)c1ccc(C23CC4(C2)C(CN(C)C4c2ccccc2)C3c2ccc(Cl)nc2)cc1 (stereo not drawn) returned Sa ugtP lethal -2 and RN4220 kill -1.
For CC1CN(C(C)CO)C(=O)c2cccc(NC(=O)c3cnccn3)c2OC1CN(C)S(=O)(=O)c1ccc(F)cc1 (stereo not drawn) the results were Sa ugtP lethal -3 and RN4220 kill 2.
Screening NC(=S)NN=Cc1nccc2ccccc12 returned PrP 5UTR inh 79*, PfHsp40 yeast 94*, Sa ugtP lethal -11, Y pestis TopoI 8, RN4220 kill 1 and PrP 5UTR single 71*.
`CC(=O)OCC(=O)Nc1ccccc1C` gave PrP 5UTR inh 76*, PfHsp40 yeast 0, Sa ugtP lethal 7, BJeLR viability -2, Y pestis TopoI -1, RN4220 kill 2 and PrP 5UTR single -8.

Assay outcomes deposited in PubChem by several laboratories.
